Assay outcomes: PubChem BioAssay, National Center for Advancing Translational Sciences (NCATS)
KB-3-1 cytotox: KB-3-1 parental cell cytotoxicity; Potency, µM (series often up to 46.1 µM), most hits filed as cytotoxic; KB-3-1 viability, CellTiter-Glo ATP luminescence, 72 h; 1.4% of 400,000 active; further: on the % scale 0 is the no-effect control and ±100 the full control effect; nearly all actives have a fitted effect of over 60% in size
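Multi-concentration cytotoxicity screen in KB-3-1 cells grown in DMEM lacking phenol red with 10% FBS. After 72 h at 37 °C with compound, ATP-dependent luminescence was recorded.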
KB-V1 cytotox: kills drug-selected multidrug resistant KB-V1 cells | KB-V1 MDR cells viability, CellTiter-Glo, 72 h | 3.4% of 400,000 active | Potency, µM (titrated, usually from 46.1 µM), most hits filed as cytotoxic; further: on the % scale 0 is the no-effect control and ±100 the full control effect; nearly all actives have a fitted effect of over 60% in size
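Following 72 h at 37 degrees C with compound, KB-V1 cell viability was read by CellTiter-Glo luminescence, medium being phenol-red-free DMEM plus 10% FBS; concentration-response parameters came from normalized, curve-fitted qHTS data.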
SW480 rereplic: induces DNA re-replication in SW480 colon adenocarcinoma cells | SW480 DNA re-replication, Hoechst DNA content imaging, 48 h | Potency, µM (doses to about 46.1 µM), without a hit: at the top dose re-replication activation, actives largely listed as activators | 1.8% of 340,000 active | AID 624297; further: % of control where 0% means no effect; nearly all actives have a fitted effect of over 55% in size
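Readout is total intensity of Hoechst-stained nuclei, excited at 405 nm and collected at 500-530 nm. Compound treatment lasted 48 hr at 37 C in 5% CO2 before staining.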
ELG1 repair inh: ELG1-dependent DNA repair inhibition; HEK293T ELG1-luciferase reporter, luminescence, 16 h; DNA damage induced by 5-fluorouridine; Potency, µM (titrated, usually from 46.1 µM), for the others: at the top dose activity change, negative = inhibition, usual class: inhibitors; 2.3% of 330,000 active; further: on the % scale 0 is the no-effect control and ±100 the full control effect; nearly all actives have a fitted effect of over 55% in size
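Quantitative HTS, concentration-response format. 2,000 cells/well co-treated with 5-fluorouridine and compound, 16 hr in 5% CO2 at 37 °C; ONE-Glo luminescence read after 30 min.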
MCF10A rereplic: induces DNA re-replication in MCF 10a normal breast cells; Potency, µM (doses to about 46.1 µM), inactives show top-dose activity, positive = re-replication, actives largely listed as activators; 2.9% of 350,000 active; MCF 10A DNA re-replication, Hoechst nuclear intensity, 48 h; further: % of control where 0% means no effect; nearly all actives have a fitted effect of over 50% in size
Starred values were filed as active, the others as inactive; i = inactive; ? = inconclusive; · = no result shown; ! = a repeat was not active; [ ] = another dose, or the depositor's remark. Most compounds without a hit are left out; they make up all but 8.1% or so of the library. The call rests on the fitted dose curve; in most records, active means well fitted curve in the direction sought with a large enough effect; inconclusive means small, poorly fitted or top-dose-only effect, or another doubt; inactive means no such curve, though single readings can be large; an effect the other way counts as inactive or inconclusive. Potency means the concentration at half of the fitted maximal effect.

SMILES	KB-3-1 cytotox	KB-V1 cytotox	SW480 rereplic	ELG1 repair inh	MCF10A rereplic
C=CCNC(=S)N(Cc1ccccc1)Cc1ccccc1	i	?	2%	-11%	7%
CCCC(=O)Nc1cccc(NC(=O)CN2CCN(c3ccccc3OC)CC2)c1	i	2.6µM*	?	?	-4%
Oc1ccc(-c2csc(-c3c[nH]c4ccccc34)n2)c(O)c1	18µM*	?	7%	?	?
COc1ccc(S(=O)(=O)N(C(=O)c2ccncc2)c2ccc3oc4c(c3c2)CCCC4)cc1	?	?	?	?	3.3µM*
COc1ccc(Oc2nc(-c3ccccn3)ncc2OC)cc1	i	i	-7%	-28%	-9%
Cc1nn(-c2ccccc2)c(C)c1NC(=O)COc1ccc(Br)cc1Cl	15µM*	?	-5%	23µM*	?
Cc1ccc(C(=O)N2C(CC(=O)Nc3ccc(Cl)cc3)C(=O)NC3CCCCC32)cc1 (stereo unspecified)	?	?	23µM*	-11%	29%
CCN(CC)c1ccc(C(=O)NNC(=O)CNC(=O)c2ccco2)cc1	i	i	-1%	5%	0%
CCOc1ccc(N(C)S(=O)(=O)c2ccc3[nH]cc(C(=O)NCC4CCCO4)c(=O)c3c2)cc1 (stereo unspecified)	i	i	-2%	23µM*	7%
CCn1c(SCC(=O)Nc2cccc(OC)c2)nc2ccccc2c1=O	i	i	-9%	23µM*	0%
O=C(Cn1nc(-c2ccccc2)oc1=O)OCC(=O)c1ccccc1	i	i	2%	17%	2%
CN1CCN(C2=Cc3ccc(Cl)cc3Sc3ccc(F)cc32)CC1	i	?	4µM*	-21%	?
Cc1ccc(CNC(=O)Cc2ccc(Br)cc2)cc1	?	?	?	0%	6.5µM*
CC(OC(=O)/C=C/c1ccco1)C(=O)NC1CCCCC1C (stereo unspecified)	i	i	-13%	0%	1%
O=C(O)c1ccc(/C=N/Nc2nc3ccccc3[nH]2)cc1	i	i	2%	16%	4%
CCOC(=O)c1c(C)c(C(=O)N2CCCCCC2)c(C)n1C	i	i	-3%	-21%	-11%
CCOC(=O)c1c(C)[nH]c(C(=O)CN(C)CC(=O)Nc2ccccc2Cl)c1C	i	i	-3%	?	?
O=C(NCCC1=CCCCC1)C(=O)NCC(c1ccco1)N1CCN(c2ccccc2F)CC1 (stereo unspecified)	i	4.1µM*	-46%	3%	0%
CCOC(=O)/C(=C/C=C1\Sc2ccccc2N1CC)C(C)=O	i	i	11%	?	17%
Oc1c(C(c2ccccn2)N2CCC(Cc3ccccc3)CC2)cc(Cl)c2cccnc12 (stereo unspecified)	?	2.6µM*	?	?	16µM*
CCn1cc([N+](=O)[O-])c(C(=O)Nc2ccc(Cn3nc(C)cc3C)cc2)n1	i	i	-5%	0%	1%
O=C(COc1ccc(F)c(Cl)c1)NC(=O)NC1CCCC1	i	i	·	·	·
CC(C)(CO)NCC(O)COc1ccc2c(c1)CCC2 (stereo unspecified)	i	i	-1%	-1%	5%
C#CC[N+](C)(C)CCCCCCCCCC	3.7µM*	i	21µM*	?	?
CC1=CC(C)=Nc2ccccc2N1	i	i	-10%	?	21µM*
SMILES	KB-3-1 cytotox	KB-V1 cytotox	SW480 rereplic	ELG1 repair inh	MCF10A rereplic
CN(C)c1ccc(CCc2ccnc3ccccc23)cc1	i	i	·	·	·
Cn1c(=O)c2c(ncn2Cc2ccc(Cl)c(Cl)c2)n(C)c1=O	?	2.6µM*	8%	?	17%
O=S1(=O)CCC(NC(=S)SCCOc2ccccc2)C1 (stereo unspecified)	i	i	-139%[1.84 µM]	-7%	-2%
O=C(COc1ccccc1C(=O)Nc1ccccc1)Nc1ccc(-c2ccccc2)cc1	i	i	·	·	·
c1cncc(-c2nc(NCC3COc4ccccc4O3)c3ccccc3n2)c1 (stereo unspecified)	?	?	?	15µM*	?
COc1ccc(C(=O)Nc2ccc(NC(=O)c3cccs3)cc2)cc1Cl	i	i	-31%	?	-16%
CCOC(=O)Cc1csc(NC(=O)c2cccc(OC)c2)n1	i	i	-5%	7%	-6%
CC1(C)CC(N=c2cc(-c3ccccc3)oc3ccc(Cl)cc23)CC(C)(C)N1	21µM*	?	?	?	?
CC1(C)CC(=O)c2cc(-c3nc(-c4ccc(F)cc4)cs3)c(=O)[nH]c2C1	i	?	·	·	·
CCCSc1nc(=O)c2c(n1C)NC(=O)CC2c1cccc(F)c1F (stereo unspecified)	i	?	·	·	·
CCC1=NN2C(=N)/C(=C\c3cccn3-c3ccc(C)c(C)c3)C(=O)N=C2S1	i	i	-2%	18µM*	?
Cc1ccccc1OCc1nnc(SCc2cc(=O)c3ccccc3[nH]2)n1C	i	i	·	·	·
Cc1c(CCC(=O)NCc2ccc(F)cc2)c(=O)oc2cc(O)ccc12	i	i	·	·	·
CC(C)CNC1CS(=O)(=O)CC1O (stereo unspecified)	i	i	-14%	-1%	2%
CNc1ccc(/C=C2\C=Cc3ccccc32)cc1I	i	?	·	·	·
CCOC(=O)C1CCCN(c2cc(C)nc3cc(-c4ccc(Cl)cc4)nn23)C1 (stereo unspecified)	i	i	-3%	26µM*	-1%
COc1ccc(C(=O)Nc2cccc(OC(=O)c3ccc(C)c(C)c3)c2)cc1	i	i	0%	?	1%
CCN(CC)c1ccc(/C=N/Nc2nc(C)cc(=O)[nH]2)c(O)c1	1.2µM*	?	?	?	8.2µM*
Cc1ccc(C(=O)Nc2c(-c3ccc(Cl)cc3)[nH][nH]c2=O)cc1	i	i	·	·	·
CCN(CC)C(=O)CSc1nc(-c2cccs2)cc(-c2cccs2)c1C#N	i	18µM*	0%	16µM*	?
COc1cc(/C=N/Nc2nc3c(c(=O)n(C)c(=O)n3C)n2Cc2ccccc2)ccc1OC(=O)c1ccco1	?	9.2µM*	?	18µM*	?
CCOC(=O)C1=C(N)Oc2cc(O)ccc2C1c1cccc([N+](=O)[O-])c1 (stereo unspecified)	?	?	?	-13%	8.2µM*
